Hits are enriched below; roughly 1.5% of the tested compounds scored in any of these assays.
PP5 inh = blocks human protein phosphatase 5 activity. P53041. purified PP5c, OMFP substrate fluorescence. inhibition, % at 6.7 µM. 0.18% of 320,000 active;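 active = inhibition above the campaign's mean inhibition across all tested compounds plus 3 SD, cut at about 9.5% in these data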
PP1 counter = counter-screen for PP5 inhibitors: inhibitors of human PP1-alpha; purified PP1alpha, OMFP fluorescence; P62136; 0.9% of 320,000 active; inhibition, % at 6.7 µM;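 active = inhibition above the mean inhibition of all tested compounds plus 3 SD, computed separately for each screening campaign, cut at about 15% in these data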
DYRK1A inh = Dyrk1A (rat) kinase inhibition | Q63470 | ADP-Glo luminescence, NFATc1 peptide | inhibition, % at 12.5 µM | 0.43% of 310,000 active | AID 504441; in the data active = inhibition above about 50%
STK33 kinase inh = human STK33 kinase inhibition; Q9BYT3; purified STK33, MBP phosphorylation, ADP-Glo luminescence; inhibition, % at 10 µM; 0.073% of 320,000 active; AID 2661;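 active = inhibition at or above 25%, using the most active replicate where run in duplicate; inactive = inhibition below 25%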
Target sequence (Q9BYT3 whole entry, looked up): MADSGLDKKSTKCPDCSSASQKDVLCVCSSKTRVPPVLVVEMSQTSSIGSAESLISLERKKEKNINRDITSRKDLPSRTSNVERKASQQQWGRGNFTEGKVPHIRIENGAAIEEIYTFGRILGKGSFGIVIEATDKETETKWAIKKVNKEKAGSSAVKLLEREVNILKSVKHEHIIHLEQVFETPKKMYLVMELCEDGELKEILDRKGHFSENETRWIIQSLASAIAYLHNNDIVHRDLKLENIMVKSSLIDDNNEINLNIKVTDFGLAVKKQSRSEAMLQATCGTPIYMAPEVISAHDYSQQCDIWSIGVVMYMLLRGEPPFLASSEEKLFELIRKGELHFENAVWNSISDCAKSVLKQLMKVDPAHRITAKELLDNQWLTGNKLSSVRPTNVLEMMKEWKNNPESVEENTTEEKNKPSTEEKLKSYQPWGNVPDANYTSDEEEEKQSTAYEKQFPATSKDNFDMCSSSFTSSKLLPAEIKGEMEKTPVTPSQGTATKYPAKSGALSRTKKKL
HIF activator = HIF pathway transcriptional activation; U2OS HRE-luciferase reporter, luminescence; normalized: DMSO 0%, desferrioxamine 100%; activation, % at 7.5 µM (by protocol); 0.32% of 300,000 active; AID 1910;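 active = mean activation of at least 10% of the iron chelator positive control signal, with at least half of replicates also reaching 10%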
A number is an active result; - = inactive; . = no result shown.

SMILES | PP5 inh | PP1 counter | DYRK1A inh | STK33 kinase inh | HIF activator
CC(C)Oc1ccc(C(CC(=O)O)Cc2ccccc2)cc1 (stereo not drawn) | - | - | - | - | -
O=c1[nH]cc(S(=O)(=O)N2CCN(c3cccc(C(F)(F)F)c3)CC2)c(=O)[nH]1 | - | 16 | - | - | -
COc1cccc(CN(C)Cc2nc(Cc3ccccc3Cl)no2)c1 | - | - | - | - | -
O=C(CCCc1ccccc1)Nc1ccccn1 | - | - | - | - | 15
CCC(Oc1ccc2c(=O)c(-c3ccccc3OC)coc2c1)C(=O)OCc1ccccc1 (stereo not drawn) | - | 17 | - | - | -
CC(C)=C1C(=O)NN(c2ccc(F)c(Cl)c2)C1=O | - | - | - | - | -
O=C(CN1CCC(C(=O)c2ccc(Cl)cc2)CC1)Nc1ccc2c(c1)OCCO2 | - | - | - | - | 74
COC(=O)[C@H](CCSC)NC(=O)c1cccnc1SC | - | - | - | - | 633
O=C(N/N=C/c1cc2c3c(c1O)CCCN3CCC2)c1ccccc1O | . | . | - | . | 55
Cc1cccc(N2CCN(C(=O)c3c(-c4ccccc4Cl)noc3C)CC2)c1C | - | - | - | - | -
CCOC(=O)c1c(NC(=O)C2C3C=CC(CC3)C2C(=O)O)sc(C)c1CC (stereo not drawn) | - | - | - | - | -
CCOC(=O)N1CCN(CC(=O)Nc2cccc(Br)c2)CC1 | - | - | - | - | -
CCc1nnc(NC(=S)Nc2ccccc2)s1 | - | - | - | - | -
Cc1ccc(C(=O)ON=C2CCN(c3ccc([N+](=O)[O-])cc3)CC2)cc1 | - | 15.7 | - | - | -
COc1ccccc1NC(=O)CN1CCN(CC(=O)Nc2ccc(C)c(F)c2)CC1 | - | - | - | - | -
COc1ccc(CNC(=O)c2ccc3ccccc3n2)cc1 | - | 17 | . | - | -
O=C(COc1cc2oc(=O)c3c(c2cc1Cl)CCC3)Nc1ccc(CN2CCOCC2)cc1 | - | - | - | - | -
S=C(N/N=C/c1ccccc1Cl)Nc1ccccc1 | - | - | - | - | -
Cc1oc(-c2ccc(Cl)cc2)nc1CS(=O)CC(=O)NCCN1CCCCCC1 (stereo not drawn) | - | - | - | - | 109
Nc1cc(Cl)nc(N/N=C/c2c(O)ccc3ccccc23)n1 | - | - | - | - | 13
Cc1ccc(Nc2nc(CSc3nnc(-c4ccncc4)n3C)cs2)cc1 | - | - | - | - | 258
Cc1ccc(C2=NS(=O)(=O)N(C)C(C(=O)NC3CCCC3)=C2)cc1 | - | - | - | - | 31
Cc1cccc(N(Cc2ccccc2)C(=O)Cc2ccc(S(=O)(=O)N3CCOCC3)s2)c1 | - | 17 | - | - | -
CCc1ccccc1Nc1nc(N)nc(COC(=O)C2CCN(C(=O)c3ccc(F)cc3)CC2)n1 | . | . | - | . | .
O=C(CN(Cc1ccc(F)cc1)C(=O)CCC(=O)Nc1nccs1)NCC1CCCO1 (stereo not drawn) | - | - | - | - | 31
SMILES | PP5 inh | PP1 counter | DYRK1A inh | STK33 kinase inh | HIF activator
CC(=O)c1ccc(NC(=O)c2ccc(NC(=O)c3ccco3)cc2)cc1 | - | - | - | - | -
Cn1c(=O)c2c(nc(Cl)n2CCOc2ccccc2)n(C)c1=O | - | 16 | - | - | -
Oc1ccccc1-c1nc(NCCN2CCOCC2)c2ccccc2n1 | - | - | - | 60 | -
O=c1c2ccccc2nc(COc2ccccc2)n1/N=C/c1ccc(O)cc1O | - | - | . | - | 61
Cc1ccc(-c2csc3ncnc(SCc4ccc(C(=O)O)cc4)c23)cc1 | - | 16 | - | - | -
CS(=O)(=O)N1CCCC(C(=O)Nc2ccc(F)c(F)c2)C1 (stereo not drawn) | - | - | - | - | .
COc1ccccc1NC(=O)CN(C)S(=O)(=O)c1cccc2cccnc12 | - | - | - | - | 29
CCOc1ccc(C(=O)NC(C(=O)NCCc2ccc(OC(F)F)cc2)C(C)C)cc1 (stereo not drawn) | - | - | - | - | -
CCCCCCCCOC(=O)c1c(CSC(=N)N)n(C)c2cc(Br)c(OC(C)=O)cc12 | - | 17 | . | - | -
COc1ccc(NC(=S)N(CCCN2CCOCC2)Cc2cn(C)c3ccccc23)cc1OC | - | - | - | - | -
COC(=O)CSc1ncnc2c1sc1nc3c(cc12)COC(C)(C)C3 | - | - | - | - | -
O=C(NCc1ccccc1)c1ccccc1C(=O)c1ncc[nH]1 | - | - | - | - | -
Cc1occc1C(=O)N/N=C/c1ccc(N(C)C)cc1 | - | - | - | 29 | -
CCOc1ccc(N/C=C\C(=O)c2ccc3c(c2)OCO3)cc1 | - | - | . | - | -
Oc1ccccc1/C=N/Nc1nc2ccccc2o1 | - | - | - | - | 26
CCCc1ccc(Oc2cc(NN3CCCCC3)c([N+](=O)[O-])cc2[N+](=O)[O-])cc1 | - | - | - | - | -
CCOC(=O)C1=C(C)NC(C)=C(C(=O)OCC)C1C(=O)OCC(=O)N(C)C1CCS(=O)(=O)C1 (stereo not drawn) | - | - | - | - | 13
O=c1[nH]c(C2CCCN(S(=O)(=O)c3ccccc3Cl)C2)nc2c1nnn2Cc1ccc2c(c1)OCCO2 (stereo not drawn) | - | 16.4 | - | - | -
CC(C)(C)C(=O)NC1(C(F)(F)F)NC(=O)N(c2ccccc2F)C1=O (stereo not drawn) | - | - | - | - | -
CCOc1cc(N2CCOCC2)c(OCC)cc1NC(C)C(=O)N1CCC(C)CC1 (stereo not drawn) | - | - | - | - | 29
Cc1ccc(-c2cn(S(=O)(=O)c3cccc4nsnc34)nc2N)cc1 | - | - | - | - | -
Cc1ccc(NC(=O)CCCc2nc3ccccc3s2)c(O)c1 | - | - | . | - | -
Cc1cccc(N2CCN(C(=O)c3ccc4c(c3)NC(=O)C(CSCc3ccc(F)cc3)N4)CC2C)c1 (stereo not drawn) | - | 19 | . | - | -
COc1ccc2[nH]c(=O)c(CN(Cc3nnnn3Cc3ccco3)C3CCCCC3)cc2c1 | - | - | - | - | -
COc1ccc(-c2cn3nc(SCC(=O)NCC4CCCO4)ccc3n2)cc1 (stereo not drawn) | - | - | - | - | 19
SMILES | PP5 inh | PP1 counter | DYRK1A inh | STK33 kinase inh | HIF activator
CCOc1ncccc1C(=O)Nc1cc(S(=O)(=O)N(CC)CC)ccc1N1CCOCC1 | . | . | . | - | .
O=C(NNC(=O)c1ccccc1Br)c1ccc(Cl)cc1 | - | - | - | - | 12.2
Cc1nnc(SCC(=O)NC(C)(C)C)n1C1CCCCC1 | - | - | - | - | -
COc1ccc(S(=O)(=O)N2CC(O)C[C@H]2C(=O)OCC(=O)N2CCCCCC2)cc1 (stereo partly drawn) | - | - | - | - | -
N#Cc1c(-c2ccccc2)nc(SCc2cccc(Cl)c2)[nH]c1=O | - | 17 | - | - | -
COCCN(CCOC)S(=O)(=O)c1ccc(C(=O)Nc2nnc(COC)o2)cc1 | - | - | - | - | -
COc1ccccc1CNC(=O)c1cccc(NC(=O)c2ccccc2)c1 | - | - | - | - | 26
O=c1cc(-c2ccc(O)c(O)c2)oc2ccc3ccccc3c12 | . | . | - | . | .
O=C(OCC(=O)N1N=C(c2ccc(Cl)cc2)CC1c1ccco1)c1ccco1 (stereo not drawn) | - | - | - | - | -
CCOC(=O)CSc1nc2ccc(NC(=O)CSc3nnnn3Cc3ccccc3)cc2s1 | - | - | . | - | -
O=C(Nn1c(C2CCCCC2)nc2ccccc2c1=O)c1ccc(Cl)c([N+](=O)[O-])c1 | - | - | - | - | -
CCn1c(C)nc2cc(-c3nc4n(n3)Cc3ccccc3-4)ccc21 | - | - | - | 45 | -

Source: PubChem BioAssay (several laboratories)
